Compounds with a hit are over-represented: about 19% of the library has one in this group of screens.
KB-V1 MDR tox – qHTS assay for MDR1-selective chemotherapeutics: Primary screen using the drug-selected MDR subline cells KB-V1. AID 1347076, 2019. KB-V1 MDR cells viability, CellTiter-Glo, 72 h. 400,000 compounds, 3.4% hits. Potency, µM (titrated, usually from 46.1 µM), usual class: cytotoxic; further: nearly all actives have a fitted effect of over 60% in size
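In this primary screen, KB-V1 cells overexpressing P-gp are incubated with library compounds (lowest to highest concentration) for 72 h at 37 degrees C before a luminescent ATP viability read.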
DT40 TDP1 no CPT – qHTS for Inhibitors of human tyrosyl-DNA phosphodiesterase 1 (TDP1): qHTS in cells in absence of CPT | DT40 Tdp1-/- hTDP1 cells, no CPT, ATP luminescence, 48 h | AID 686978, 2013 | Potency, µM (doses to about 46.2 µM), without a hit: at the highest dose activity change, negative = growth inhibition, usual class: inhibitors | 420,000 compounds, 15% hits; further: nearly all actives have a fitted effect of over 55% in size
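Growth kinetics read by CellTiter-Glo luminescence after ≥48 hr at 37 °C. Cells: DT40 Tdp1-/- stably carrying human TDP1, 400 per well, compound exposure in the absence of CPT (DMSO vehicle).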
KB-3-1 cytotox – qHTS assay for MDR1-selective chemotherapeutics: Primary screen using the parental adenocarcinoma cell KB-3-1; KB-3-1 viability, CellTiter-Glo ATP luminescence, 72 h; Potency, µM (titrated, usually from 46.1 µM), most hits filed as cytotoxic; 400,000 compounds, 1.4% hits; AID 1347075, 2019; further: nearly all actives have a fitted effect of over 60% in size
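KB-3-1 parental drug-naive adenocarcinoma cells in DMEM/10% FBS, incubated 72 h at 37 C with pin-transferred compounds across a concentration series. Viability by CellTiter-Glo luminescence; concentration-response curves fitted after normalization.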
HT1080 IDH1KD tx – qHTS for induction of synthetic lethality in tumor cells producing 2HG: qHTS for the HT-1080-IDH1KD cell line; 360,000 compounds, 2% hits; HT-1080 IDH1 knockdown viability, ATP luminescence, 48 h; Potency, µM (top dose mostly 46.1 µM), without a hit: top-dose activity, negative = toxicity, most hits filed as cytotoxic;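 further: 0% = DMSO wells and -100% = cell-free medium wells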
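Using the IDH1-knockdown HT-1080 line run in the same batch and compound series as the NT line, viability after 48 h at 37 °C was determined by CellTiter-Glo luminescence and expressed as % activity.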
HT1080-NT tox – qHTS for induction of synthetic lethality in tumor cells producing 2HG: qHTS for the HT-1080-NT fibrosarcoma cell line; 360,000 compounds, 1.6% hits; HT-1080-NT fibrosarcoma viability, CellTiter-Glo ATP luminescence, 48 h; Potency, µM (doses to about 46.1 µM), for the others: top-dose activity, negative = less viability, most hits filed as cytotoxic;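 further: NT is the 2HG producing partner of a matched IDH1 knockdown line; 0% = DMSO-treated cells and -100% = media-only wells without cells; nearly all actives have a fitted effect of over 55% in size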
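Toxicity toward the 2HG-producing NT line was scored as %Activity, normalised to DMSO and no-cell wells, from CellTiter-Glo luminescence after 48 hours' treatment.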
DT40 TDP1 CPT – qHTS for Inhibitors of human tyrosyl-DNA phosphodiesterase 1 (TDP1): qHTS in cells in presence of CPT; chicken DT40 Tdp1-/-;hTDP1 cells + 20 nM CPT, ATP luminescence, 48 h; Potency, µM (titrated, usually from 46.2 µM), for the others: at the highest dose activity change, negative = growth inhibition, actives largely listed as inhibitors; 420,000 compounds, 12% hits; AID 686979, 2013; further: nearly all actives have a fitted effect of over 55% in size
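Chicken DT40 Tdp1-/- cells complemented with human TDP1, 400 cells/well, exposed to compounds plus 20 nM camptothecin for at least 48 h at 37 C; viability read as ATP content by CellTiter-Glo luminescence.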
* marks the source's active call; other numbers are inactive results; i = inactive; u = inconclusive; x = not tested or not shown; [ ] = dose if it differs, or a comment. The call rests on the fitted dose curve; in most records, active means well fitted curve in the direction sought with a large enough effect; inconclusive means small, poorly fitted or top-dose-only effect, or another doubt; inactive means no such curve, though single readings can be large; an effect the other way counts as inactive or inconclusive. Unless noted, on the % scale 0 is the no-effect control and ±100 the full control effect; potency means the concentration at half of the fitted maximal effect.

SMILES | KB-V1 MDR tox | DT40 TDP1 no CPT | KB-3-1 cytotox | HT1080 IDH1KD tx | HT1080-NT tox | DT40 TDP1 CPT
Cc1ccc(Cn2nnnc2CN2CCC(NC(=O)c3ccccc3F)CC2)cc1 | i | u | i | 9.1% | 7.6% | u
CC(NC(=O)c1cc(S(=O)(=O)N(C)C)ccc1N1CCCC1)C1CC2CCC1C2 (centres undefined) | i | -17.1% | i | -15.7% | -13.8% | 2.4%
CN(C)S(=O)(=O)Oc1cccc(C(=O)Nc2ccc(Cl)c(Cl)c2)c1 | i | 10.3µM* | i | u | u | 7.31µM*
Fc1ccc(Nc2nc(SCc3ccccc3F)nc3ccccc23)cc1 | x | 16.4µM* | x | x | x | 16.4µM*
COc1ccc(OC)c(NC(=O)c2cnn(-c3ccc(C)cc3)c2C2CCNCC2)c1 | i | 25.9µM* | i | x | x | 20.6µM*
Cc1ccc(-c2nc3ccc(Br)cn3c2Cc2ccsc2)cc1 | i | 23.1µM* | u | u | -6.4% | 14.6µM*
CCN(CC(=O)NCc1ccc(F)cc1)C(=O)c1ccc(Cl)cc1 | i | 2.5% | i | 11.4% | -0.9% | -15.8%
CC(C)c1ccc(NC(=O)C(c2ccccc2)N2CCN(C(=O)c3ccco3)CC2)cc1 (centres undefined) | i | 18.4µM* | i | -23.1% | -13.2% | u
COCc1nnc(NC(=O)CCCOc2ccccc2)s1 | i | -0.7% | i | 19.6% | 1.7% | 0.5%
COc1cccc(NC(=O)c2ccnc(N3CCC(C(=O)NCc4cc(OC)ccc4OC)CC3)c2)c1 | i | 16.4µM* | i | 2.1% | -1.7% | 23.1µM*
Cc1cccnc1C(NC(=O)C1CCN(Cc2ccc(Oc3ccccc3)cc2)CC1)c1ccc(F)cc1 (centres undefined) | u | u | u | u | 20.6µM* | 23.1µM*
COc1ccccc1N1CCN(C(=O)c2ccc(C(C)(C)C)cc2)CC1 | u | 5.8µM* | u | u | u | 4.61µM*
CCOC(=O)C1=C(C)NC(=S)NC1c1ccc(-c2ccc(Cl)cc2)o1 (centres undefined) | 8.2µM* | u | u | -15.4% | 0.2% | u
Cc1ccc(/C=N/NC(=O)c2cc3c(ccc4ccccc43)o2)cc1[N+](=O)[O-] | i | u | i | 3.1% | 12.7% | 25.9µM*
Cc1ccc2[nH]c(=O)c(CN(CCO)Cc3nnnn3CCc3ccccc3)cc2c1 | u | -25.0% | i | -2.1% | -0.3% | u
COc1cc(C(=O)NCc2cn3cccc(C)c3n2)cc(OC)c1OC | i | u | i | -3.8% | 7.5% | -9.3%
O=c1oc2ccccc2cc1-c1cn2cc(Cc3ccc(Cl)cc3)sc2n1 | u | 2.59µM* | u | x | x | 3.26µM*
O=C1N=c2ccccc2=C1c1c(O)[nH]c2c(C(F)(F)F)cccc12 | i | 25.9µM* | i | 11.2% | 5.1% | 20.6µM*
COc1ccc(C2CC(c3ccccc3)=NN2C(=O)CN2N=NC3C(=O)N(c4cccc(F)c4)C(=O)C32)cc1 (centres undefined) | i | u | i | 15.7% | 20.7% | -26.1%
Cc1onc(-c2ccccc2Cl)c1C(=O)N1CC(C)CC(C)C1 (centres undefined) | u | 10.3µM* | i | -15.2% | -23.1% | 14.6µM*
COc1ccc(C2C3C=CCC(c4cccc(-c5ccc(C)cc5)c4)C3C(=O)N2Cc2ccccc2)cc1Cl (centres undefined) | i | 13µM* | i | -0.7% | -1.0% | 23.1µM*
COc1ccc(-c2[nH]ncc2C(=O)NCc2cccc(Cl)c2)cc1 | x | u | x | x | x | 3.5%
COC(=O)/C(=C1/Oc2cc(C)oc(=O)c2S1)C(F)(F)F | i | 2.06µM* | i | 14.6µM* | -17.1% | 2.31µM*
O=C(Cc1cccs1)N/N=C/c1ccccc1 | u | -8.9% | i | 0.6% | 17.6% | -8.1%
CC1=C(C(=O)OCC2CCCO2)C(c2ccc(Cl)cc2)NC(=O)N1 (centres undefined) | u | u | i | -6.5% | -3.5% | 0.8%
SMILES | KB-V1 MDR tox | DT40 TDP1 no CPT | KB-3-1 cytotox | HT1080 IDH1KD tx | HT1080-NT tox | DT40 TDP1 CPT
Cc1[nH]n(-c2ccc([N+](=O)[O-])cc2)c(=O)c1C=NCCN1CCN(C(=O)C(C)C)CC1 | u | 16.4µM* | u | u | u | 11.6µM*
O=[N+]([O-])c1cc(C(F)(F)F)ccc1N1CCC(O)CC1 | i | -20.4% | i | 5.4% | -5.1% | -21.0%
N#CC1=C(N)CCC1 | i | -22.8% | i | x | x | -11.9%
CCCN(CCC)C(=O)C1CCCN1S(=O)(=O)c1cccc2nsnc12 (centres undefined) | i | 2.2% | i | 11.7% | 21.7% | -3.0%
COc1cccc(NC(=O)CN(C)C(=O)c2ccc(Cl)c(S(=O)(=O)N3CCCCCC3)c2)c1 | i | 14.6µM* | i | -12.7% | -18.5% | u
COc1ccc(-c2oc(=O)c3cc(OC)c(OC)cc3c2/C=C/c2ccc(OC(C)=O)cc2)cc1 | i | 9.2µM* | i | u | -22.3% | 20.6µM*
N#CN=c1snc(-c2ccccc2Cl)n1-c1ccc(F)cc1 | i | u | i | x | x | u
c1ccc(C2CC(c3ccccc3)n3c(nc4ccccc43)N2)cc1 (centres undefined) | i | 14.6µM* | i | -10.5% | -24.4% | 16.4µM*
CC(C)Oc1ccc(S(=O)(=O)N2CCOCC2)cc1NC(=O)c1cccc(S(=O)(=O)N2CCCC2)c1 | 18.4µM* | -12.4% | i | -0.3% | -5.5% | -12.0%
OCCC1CN(CC(c2ccccc2)c2ccccc2)CCN1C1CCCC1 (centres undefined) | i | 18.4µM* | i | -12.8% | -19.0% | u
O=C(CC(=O)c1ccccn1)c1ccccc1 | 13µM* | 16.4µM* | u | u | -9.6% | 20.6µM*
Cc1cccc2cc(CN(CC3CCCO3)C(=O)c3ccccc3F)c(N(C)C)nc12 (centres undefined) | x | -14.7% | x | x | x | -0.8%[9.04 µM]
O=c1c(-c2ccc(Cl)cc2)nc2cnc(N3CCOCC3)nc2n1C[C@H]1CCCO1 | x | 10.5% | x | x | x | 3.1%
COc1ccc2c(c1)Cc1sc(NC(=O)c3ccccc3)nc1-2 | i | u | i | -6.8% | -1.7% | u
